Shiga inhibitor: inhibitors of Shiga toxin in Vero cells; Vero cells, Shiga toxin protein synthesis inhibition reporter; inhibition, % at 38.7 µM; actives 9.2% (n = 290,000); AID 2315; in the data active = inhibition mostly above about 28%, no sharp cut-off; inactive = mostly below about 43%; note: 0% is about no effect
AmpC no deterg: blocks E. coli AmpC beta-lactamase in detergent-free assay | P00811 | AmpC nitrocefin hydrolysis, absorbance 480 nm, 0.0001% Triton | Potency, µM (highest dose often 57.1 µM), without a hit: at the highest dose activity change, negative = inhibition, hits mostly inhibitors | actives 0.52% (n = 330,000);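 note: potency is the fitted concentration of half-maximal effect; plate controls were no compound for no effect and no enzyme for full effect; nearly all actives have a fitted effect of over 20% in size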
Target sequence (P00811 whole entry, looked up): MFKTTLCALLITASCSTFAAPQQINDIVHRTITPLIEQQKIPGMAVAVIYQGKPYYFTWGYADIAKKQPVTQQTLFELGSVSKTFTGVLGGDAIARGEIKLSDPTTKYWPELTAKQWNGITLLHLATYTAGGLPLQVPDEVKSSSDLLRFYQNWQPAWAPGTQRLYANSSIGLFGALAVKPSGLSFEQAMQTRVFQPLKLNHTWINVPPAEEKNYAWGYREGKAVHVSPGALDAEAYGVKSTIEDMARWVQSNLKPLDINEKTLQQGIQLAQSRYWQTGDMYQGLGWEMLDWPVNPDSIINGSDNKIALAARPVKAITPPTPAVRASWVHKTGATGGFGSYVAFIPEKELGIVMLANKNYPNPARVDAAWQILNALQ
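20 mM phosphate pH 7.0 + 0.01% (detergent screen) or 0.0001% Triton X-100; 5.3 nM AmpC reagent; cpd preinc 15 min RT; nitrocefin (800 uM stock) to start; A480 q20 s × 4 min; Activity was normalised to no-enzyme and no-compound control wells.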
AMA1 RON2 block: AMA1-RON2 (P. falciparum) interaction inhibition. AlphaScreen AMA1-biotinylated RON2 peptide binding. Potency, µM (highest dose often 58.2 µM), without a hit: at the highest dose activity change, negative = inhibition, usual class: inhibitors. actives 0.2% (n = 360,000). AID 720542;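 note: potency is the fitted concentration of half-maximal effect; 0% = vehicle wells and -100% = peptide control; nearly all actives have a fitted effect of over 45% in size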
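AMA1 (3D7) with his tag at 25 nM final met compounds first, then biotinylated RON2 peptide at 25 nM; detection used donor plus acceptor beads, 10 µg/mL apiece, read by AlphaScreen after 30 min at room temperature.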
SARS PLP yeast: inhibitors of SARS-CoV papain-like protease in yeast; Potency, µM (series often up to 32.9 µM), for inactives: top-dose activity, positive = growth rescue, usual class: activators; AID 485353; actives 0.19% (n = 330,000); S. cerevisiae expressing SARS-CoV PLpro, growth rescue; calls by dose curve; note: potency is the fitted concentration of half-maximal effect; 0% is about no effect; nearly all actives have a fitted effect of over 55% in size
CHX counter: affects cycloheximide protein synthesis inhibition readout, counter-screen | cell reporter, cycloheximide protein synthesis inhibition counterscreen | max response, % | actives 12% (n = 300,000) | AID 2314; in the data active = max response mostly above about 13%, no sharp cut-off; inactive = mostly below about 14%; note: read at 38.3 µM for the half of the compounds with a filed dose; 0% is about no effect
AmpC detergent: inhibitors of E. coli AmpC beta-lactamase with detergent. AmpC hydrolysis of nitrocefin, absorbance 480 nm, 0.01% Triton. Potency, µM (series often up to 114 µM), for inactives: at the highest dose activity change, negative = inhibition, usual class: inhibitors. actives 0.041% (n = 370,000). AID 485294;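 note: potency is the fitted concentration of half-maximal effect; 0% = no-compound wells and -100% = no-enzyme wells; nearly all actives have a fitted effect of over 25% in size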
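20 mM phosphate pH 7.0 + 0.01% (detergent screen) or 0.0001% Triton X-100; 5.3 nM AmpC reagent; cpd preinc 15 min RT; nitrocefin (800 uM stock) to start; A480 q20 s × 4 min; Activity was normalised to no-enzyme and no-compound control wells.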
An asterisk follows results filed as active; [ ] = remark or other dose. This is one part of a sample in which hits are shown more often than they occur. Unless noted, calls come from the whole dose curve; as a rule, active = well fitted curve in the direction sought with a large enough effect; inconclusive = small, poorly fitted or top-dose-only effect, or another doubt; inactive = no such curve, though single readings can be large; an effect the other way counts as inactive or inconclusive.

Results for CS(=O)(=O)Nc1ccc(C(=O)NCCSC2CCCCC2)cc1 ?
Shiga inhibitor: 18; AmpC no deterg: -34%; AMA1 RON2 block: -19%; SARS PLP yeast: 2%; CHX counter: 9; AmpC detergent: -3%

What do the screens show for `COc1c2c(cc3oc(=O)ccc13)OC(C)(C)C=C2`?
Shiga inhibitor: 40*; AmpC no deterg: -50%; AMA1 RON2 block: -3%; SARS PLP yeast: 1%; CHX counter: 20*; AmpC detergent: 0%

Results for Cc1ccc(C(=O)NCCN2CCOCC2)c(Cl)c1 ?
Shiga inhibitor: 28*; AmpC no deterg: -2%; AMA1 RON2 block: -9%; SARS PLP yeast: -2%; CHX counter: 13*; AmpC detergent: inconclusive

How did Cc1ccc(C(=O)OCC(=O)NC2CCCC2)cc1C do in these assays?
Shiga inhibitor: 54*; AmpC no deterg: -11%; AMA1 RON2 block: -3%; SARS PLP yeast: -1%; CHX counter: 22*; AmpC detergent: -9%

What do the screens show for `CN(Cc1nc(-c2cccs2)no1)CC(O)c1ccccc1` (stereo not drawn)?
Shiga inhibitor: 56*; AmpC no deterg: 9%; AMA1 RON2 block: 0%; SARS PLP yeast: 1%; CHX counter: 44*; AmpC detergent: -5%

What do the screens show for `COc1ccc(NC(=O)C/C(C)=N/NC(=O)c2ccncc2)c([N+](=O)[O-])c1`?
Shiga inhibitor: -8; AmpC no deterg: 92%; AMA1 RON2 block: 62%; SARS PLP yeast: 2%; CHX counter: -3; AmpC detergent: 1%

What do the screens show for `COC(=O)c1c(NC(=O)CN2C(=O)NC3(CCc4ccccc4C3)C2=O)sc2c1CCCCC2` (stereo not drawn)?
Shiga inhibitor: -18; AmpC no deterg: 3.5µM*; AMA1 RON2 block: -5%; SARS PLP yeast: -3%; CHX counter: -6; AmpC detergent: -16%

What do the screens show for `CN(C)CCNc1oc(COc2ccc(-c3ccccc3)cc2)nc1C#N`?
Shiga inhibitor: -13; AmpC no deterg: 113%; AMA1 RON2 block: 20%; SARS PLP yeast: -10%; CHX counter: 22; AmpC detergent: 1%

How did COc1ccccc1NC(=O)Nc1nc(C(C)(C)C)cs1 do in these assays?
Shiga inhibitor: 50; AmpC no deterg: -46%; AMA1 RON2 block: 0%; SARS PLP yeast: 1%; CHX counter: 21*; AmpC detergent: 4%

Results for COc1cccc(/C=C2\SC(N3CCC(C)CC3)=NC2=O)c1OC ?
Shiga inhibitor: 30; AmpC no deterg: 3%; AMA1 RON2 block: 18%; SARS PLP yeast: 0%; CHX counter: 13*; AmpC detergent: 1%

Results for O=c1c(O)c(-c2ccc3c(c2)OCO3)oc2ccccc12 ?
Shiga inhibitor: 22; AmpC no deterg: -17%; AMA1 RON2 block: 40%; SARS PLP yeast: -7%; CHX counter: 34*; AmpC detergent: 1%

What do the screens show for `CC1CN(C(=O)c2ccccc2)C(=Nc2cccc(S(=O)(=O)N(C)C)c2)S1` (stereo not drawn)?
Shiga inhibitor: -2; AmpC no deterg: 11%; AMA1 RON2 block: -4%; SARS PLP yeast: 7%; CHX counter: 5; AmpC detergent: -6%

How did CCCCSc1n[nH]c(N)n1 do in these assays?
Shiga inhibitor: 3; AmpC no deterg: -7%; AMA1 RON2 block: 3%; SARS PLP yeast: 14%; CHX counter: 13; AmpC detergent: 3%

Results for COC(=O)c1cc(Br)c(=O)n(Cc2ccc(OC)c(OC)c2)c1 ?
Shiga inhibitor: 4; AmpC no deterg: -14%; AMA1 RON2 block: -3%; SARS PLP yeast: 2%; CHX counter: 6; AmpC detergent: 7%

What do the screens show for `CCCCNC(=O)COC(=O)c1c2c(nc3ccccc13)/C(=C/c1cccs1)CC2`?
Shiga inhibitor: 104*; AmpC no deterg: 25µM*; AMA1 RON2 block: 37%; SARS PLP yeast: -19%; CHX counter: 52*; AmpC detergent: -5%

What do the screens show for `Cc1ccc(NC(=O)Nc2cc(C)on2)cc1`?
Shiga inhibitor: 75*; AmpC no deterg: -26%; AMA1 RON2 block: -10%; SARS PLP yeast: 1%; CHX counter: 47*; AmpC detergent: -1%

Source: PubChem (National Center for Advancing Translational Sciences (NCATS))
